Measurements: PubChem BioAssay (Tox21)
Records with an inconclusive call do not appear. A call without a number means that no potency is given here. The source made the active and inactive calls. Unless noted, the call rests on the fitted dose curve; in most records, active means well fitted cell-killing curve with a large enough effect in the repeat runs (not every such curve was filed as active); inconclusive means weak or mixed curves, or effect the other way; inactive means no such curve, though single readings can be large or run the other way.

Biological target: Bile acid receptor (Homo sapiens) (UniProt Q96RI1)
Experiment: qHTS assay to identify small molecule agonists of the farnesoid-X-receptor (FXR) signaling pathway (AID 743220; active means well fitted activation curve with a large enough effect in the signal ratio in the repeat runs, not every such curve was filed as active; the % refers to the signal ratio)
Conditions: HEK293T FXR-UAS-bla, beta-lactamase FRET ratio, 16 h; series mostly up to 62.6 µM
In short: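 FXR-UAS-bla HEK 293T cells carrying a UAS-driven beta-lactamase reporter were plated for 5 h at 37C/5% CO2, then exposed to DMSO-dissolved Tox21 10K compounds for 16 h at 37C. A LiveBLAzer B/G FRET substrate was loaded for 2 h at room temperature before fluorescence reading.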

Chain of Bile acid receptor (Homo sapiens) (Q96RI1 whole entry, looked up): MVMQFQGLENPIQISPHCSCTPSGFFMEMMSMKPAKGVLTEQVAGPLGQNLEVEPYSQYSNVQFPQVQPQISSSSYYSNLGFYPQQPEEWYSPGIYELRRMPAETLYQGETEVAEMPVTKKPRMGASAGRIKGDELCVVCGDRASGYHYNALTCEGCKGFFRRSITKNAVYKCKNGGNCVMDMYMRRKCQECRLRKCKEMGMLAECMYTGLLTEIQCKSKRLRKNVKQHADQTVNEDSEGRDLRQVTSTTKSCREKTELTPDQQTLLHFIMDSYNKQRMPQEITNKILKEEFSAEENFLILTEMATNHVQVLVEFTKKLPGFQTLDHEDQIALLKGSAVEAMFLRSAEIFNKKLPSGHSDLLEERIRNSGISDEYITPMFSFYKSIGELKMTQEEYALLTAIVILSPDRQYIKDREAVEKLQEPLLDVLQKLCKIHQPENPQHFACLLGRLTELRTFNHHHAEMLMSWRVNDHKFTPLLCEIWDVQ

SMILES | outcome
CCNc1nc(Cl)nc(NC(C)(C)C)n1 | inactive
CCOC(=O)CCl | inactive
NCCOS(=O)(=O)O | inactive
Cc1ccc2cc(C)ccc2c1 | inactive
C[C@H](N)C(=O)c1ccccc1 | inactive
C=CCN1CC[C@]23CCCC[C@H]2[C@H]1Cc1ccc(O)cc13 | inactive
CCN(CCO)CCn1c(Cc2ccccc2)nc2c1c(=O)n(C)c(=O)n2C | inactive
CN(C)CCN(C)C | inactive
CC[C@H](O)C(C[C@H](C)N(C)C)(c1ccccc1)c1ccccc1 | inactive
Oc1ccc2c3c1O[C@H]1[C@@H](O)C=C[C@H]4[C@@H](C2)NCC[C@@]341 | inactive
CCOC(=O)C(SP(=S)(OC)OC)c1ccccc1 (stereo not drawn) | inactive
CC(C)[C@]12CC(=O)[C@H](C)[C@H]1C2 | inactive

Test system: not listed separately
Experiment: qHTS assay to identify small molecule antagonists of the farnesoid-X-receptor (FXR) signaling pathway - cell viability counter screen (AID 743221); further: nearly all actives have a fitted effect of over 50% in size
Conditions: FXR-bla HEK293T viability, CellTiter-Glo luminescence, 16 h; series mostly up to 62.6 µM
In short: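 Multiplexed counter screen: viability of FXR-bla HEK 293T cells under agonist stimulation by chenodeoxycholic acid (50 uM, final) and test compound for 16 h at 37 C, measured by CellTiter-Glo luminescence in the reporter wells.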

SMILES | Potency
COC(=O)[C@@H](N)CCCN/C(N)=N/[N+](=O)[O-] | inactive
CCNc1nc(Cl)nc(NC(C)(C)C)n1 | inactive
CC(C)[N+](C)(CCC(C(N)=O)(c1ccccc1)c1ccccc1)C(C)C | inactive
CCOC(=O)N(C)N=O | inactive
c1cncc([C@@H]2CCCCN2)c1 | inactive
CCOC(=O)CCl | inactive
NCCOS(=O)(=O)O | inactive
Cc1ccc(-c2nc3ccc(C)cn3c2CC(=O)N(C)C)cc1 | inactive
Cc1ccc2cc(C)ccc2c1 | inactive
C[C@H](N)C(=O)c1ccccc1 | inactive
C=CCN1CC[C@]23CCCC[C@H]2[C@H]1Cc1ccc(O)cc13 | inactive
COc1cccc(C=O)c1 | inactive
CCN[C@H](C)Cc1cccc(C(F)(F)F)c1 | inactive
CCOc1cc(OP(=S)(OC)OC)nc(CC)n1 | inactive
Cc1cc(OC(=O)N(C)C)nn1C(=O)N(C)C | inactive
O=C(Cl)OCc1ccccc1 | inactive
CN(C)CCN(C)C | inactive
O=C(CCl)NCO | inactive
CCCOC(=O)Cc1ccc(OCC(=O)N(CC)CC)c(OC)c1 | inactive
O=CCCl | inactive
Cl/C=C/CCl | inactive
C=CCc1cc(OC)c2c(c1)OCO2 | inactive
COc1ccc(C=O)cc1O | inactive
Cc1ccc2c(c1)C1CN(C)CCC1N2 (stereo not drawn) | inactive
Oc1ccc2c3c1O[C@H]1[C@@H](O)C=C[C@H]4[C@@H](C2)NCC[C@@]341 | inactive
CCOC(=O)C(SP(=S)(OC)OC)c1ccccc1 (stereo not drawn) | inactive
CC(C)[C@]12CC(=O)[C@H](C)[C@H]1C2 | inactive
O=c1[nH]oc2c1CCNC2 | inactive

Biological target: Vitamin D3 receptor (Homo sapiens) (UniProt P11473)
Experiment: qHTS assay to identify small molecule agonists of the vitamin D receptor (VDR) signaling pathway (AID 743222; calls by dose curve)
Conditions: HEK293T VDR-UAS-bla, beta-lactamase FRET ratio, 16 h; series mostly up to 63.5 µM
In short: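 Agonist mode, beta-lactamase reporter: fluorescence from LiveBLAzer B/G FRET substrate (2 h, room temperature) read after 16 h compound treatment at 37 C of VDR-bla cells, which were pre-incubated 4 h after seeding.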

Chain of Vitamin D3 receptor (Homo sapiens) (P11473 whole entry, looked up): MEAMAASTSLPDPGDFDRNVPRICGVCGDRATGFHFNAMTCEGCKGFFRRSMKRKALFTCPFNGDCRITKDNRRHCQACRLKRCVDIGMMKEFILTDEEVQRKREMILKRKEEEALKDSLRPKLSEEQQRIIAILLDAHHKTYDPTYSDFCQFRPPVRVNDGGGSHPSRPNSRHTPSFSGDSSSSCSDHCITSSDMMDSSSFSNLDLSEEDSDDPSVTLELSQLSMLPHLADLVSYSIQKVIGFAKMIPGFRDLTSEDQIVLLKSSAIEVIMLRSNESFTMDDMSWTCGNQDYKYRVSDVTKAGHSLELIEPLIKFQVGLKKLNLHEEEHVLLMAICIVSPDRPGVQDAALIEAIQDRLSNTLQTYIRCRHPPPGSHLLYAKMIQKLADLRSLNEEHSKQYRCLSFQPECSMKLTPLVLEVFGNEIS

SMILES | outcome
CCNc1nc(Cl)nc(NC(C)(C)C)n1 | inactive
CCOC(=O)N(C)N=O | inactive
c1cncc([C@@H]2CCCCN2)c1 | inactive
CCOC(=O)CCl | inactive
NCCOS(=O)(=O)O | inactive
Cc1ccc2cc(C)ccc2c1 | inactive
C[C@H](N)C(=O)c1ccccc1 | inactive
C=CCN1CC[C@]23CCCC[C@H]2[C@H]1Cc1ccc(O)cc13 | inactive
N#CC(Br)(Br)C(N)=O | inactive
COc1cccc(C=O)c1 | inactive
C#CC(C)(C)O | inactive
CCOc1cc(OP(=S)(OC)OC)nc(CC)n1 | inactive
ClC1=C(Cl)C2(Cl)C(CBr)CC1(Cl)C2(Cl)Cl (stereo not drawn) | inactive
CN(C)CCN(C)C | inactive
O=C(CCl)NCO | inactive
CC[C@H](O)C(C[C@H](C)N(C)C)(c1ccccc1)c1ccccc1 | inactive
O=CCCl | inactive
Cn1c(N)nc2c3cccnc3ccc21 | inactive
Cl/C=C/CCl | inactive
C=CCc1cc(OC)c2c(c1)OCO2 | inactive
Cc1ccc2c(c1)C1CN(C)CCC1N2 (stereo not drawn) | inactive
Oc1ccc2c3c1O[C@H]1[C@@H](O)C=C[C@H]4[C@@H](C2)NCC[C@@]341 | inactive
CCOC(=O)C(SP(=S)(OC)OC)c1ccccc1 (stereo not drawn) | inactive
CC(C)[C@]12CC(=O)[C@H](C)[C@H]1C2 | inactive

Biological target: Vitamin D3 receptor (Homo sapiens) (UniProt P11473)
Experiment: qHTS assay to identify small molecule antagonists of the vitamin D receptor (VDR) signaling pathway (AID 743223; active means well fitted inhibition curve with a large enough effect in the signal ratio in the repeat runs, not every such curve was filed as active; the % refers to the signal ratio)
Conditions: VDR-UAS-bla HEK293T, beta-lactamase FRET ratio, 16 h; series mostly up to 61 µM
In short: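 Cells carrying a VDR-driven beta-lactamase reporter (VDR-bla) were co-treated with compound and 3 nM final 1alpha,25-dihydroxyvitamin D3 for 16 h at 37C; reporter activity was measured as FRET substrate fluorescence after 2 h at room temperature.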

SMILES | outcome
CCNc1nc(Cl)nc(NC(C)(C)C)n1 | inactive
CCOC(=O)N(C)N=O | inactive
c1cncc([C@@H]2CCCCN2)c1 | inactive
CCOC(=O)CCl | inactive
NCCOS(=O)(=O)O | inactive
Cc1ccc(-c2nc3ccc(C)cn3c2CC(=O)N(C)C)cc1 | inactive
C[C@H](N)C(=O)c1ccccc1 | inactive
C=CCN1CC[C@]23CCCC[C@H]2[C@H]1Cc1ccc(O)cc13 | inactive
C#CC(C)(C)O | inactive
ClC1=C(Cl)C2(Cl)C(CBr)CC1(Cl)C2(Cl)Cl (stereo not drawn) | inactive
CN(C)CCN(C)C | inactive
CC[C@H](O)C(C[C@H](C)N(C)C)(c1ccccc1)c1ccccc1 | inactive
O=CCCl | inactive
Cl/C=C/CCl | inactive
C=CCc1cc(OC)c2c(c1)OCO2 | inactive
Cc1ccc2c(c1)C1CN(C)CCC1N2 (stereo not drawn) | inactive
Oc1ccc2c3c1O[C@H]1[C@@H](O)C=C[C@H]4[C@@H](C2)NCC[C@@]341 | inactive
CCOC(=O)C(SP(=S)(OC)OC)c1ccccc1 (stereo not drawn) | inactive
CC(C)[C@]12CC(=O)[C@H](C)[C@H]1C2 | inactive
